The source of these data is ChEMBL document CHEMBL4513146, “CO-ADD screening of Karazin Kharkiv National University (Ukraine) compounds”.

The structures appear in SMILES notation. Potency and affinity values are given separately.

The assay concerns Escherichia coli. As to conditions: Concentration 32 ug.mL-1;; ASSAY_TEST Inhibition of Bacterial Growth; detection method Absorption (OD600); MEDIA CAMHB; plate type 384well; NBS; CORNING #3640; time 18 hr.
What is called Inhibition is the drop in the measured response relative to a control, in per cent. On to `Cc1cc(C)cc(NC(=O)Cn2nc3c4cc(-c5ccc(Cl)cc5)nn4ccn3c2=O)c1`, for which the Inhibition stood at 6.23%.
Next, `COc1ccc(NC(=O)Cn2nc3ccc(-c4ccc(Cl)cc4)nn3c2=O)cc1OC`: -4.63%; `Cc1ccc(-n2ccn3c(SCC(N)=O)nnc3c2=O)cc1C`: 0.16%.
Next, `O=S(=O)(c1ccc2nncn2c1)N(Cc1cccc(F)c1)c1ccc2c(c1)OCCO2`: -4.29%.
Next, `CC(C)CCNC(=O)CSc1nnc2c3cc(-c4ccccc4)nn3ccn12`: 0.66%; `Cc1ccc2c(c1)N(C(=O)Cn1nc3ccc(SC(C)(C)C)nn3c1=O)CCO2`: -0.14%.
For the compound `COc1cccc(-n2ccn3c(SCC(=O)NC(C)C)nnc3c2=O)c1`, the Inhibition was -7.26%.
In the case of `O=C(Cn1nc2c3sc(N4CCCC4)nc3ncn2c1=O)Nc1ccccc1Br` it was -11.75%; in that of `Cc1ccc(CNC(=O)Cn2nc3c(SC4CCCCC4)nccn3c2=O)cc1`, -3.86%.
As for `COc1ccc(NC(=O)CSc2nc3ccccc3n3cnnc23)cc1OC`, the Inhibition was determined as 2.46%.
In the case of `Cc1nnc2ccc(S(=O)(=O)N(Cc3cccc(F)c3)c3ccc(F)c(F)c3)cn12` it was -12.6%.
Next, `CCc1ccc(N(Cc2cccc(C)c2)S(=O)(=O)c2cccn3c(C)nnc23)cc1`: 0.34%.
In the case of `COc1ccc(OC)c(NC(=O)Cn2nc3c(Sc4ccccc4)nc4ccccc4n3c2=O)c1` it was -0.83%; in that of `Cc1ccc(-n2ccn3c(=O)n(Cc4c(F)cccc4Cl)nc3c2=O)cc1C`, -0.86%.
Turning to `COc1cccc(-c2nc(CSc3nc4ccccc4n4c(C(C)C)nnc34)c(C)o2)c1OC`, the Inhibition is given as -1.56%.
In the case of `Cn1c(=O)c2sccc2n2c(=O)n(Cc3ccc(Cl)cc3)nc12` it was -4.41%.
In the case of `Cc1ccc(Oc2nc3ccccc3n3c(=O)n(CC(=O)Nc4cccc(C(F)(F)F)c4)nc23)cc1` it was -3.3%.
In the case of `Cc1ccc(-c2ccc3nn(CC(=O)Nc4ccc(Cl)cc4F)c(=O)n3n2)cc1` it was -2.22%; in that of `COc1ccc(C(=O)CSc2nnc3c(=O)n(-c4ccccc4)ccn23)cc1OC`, -14.26%.
In the case of `COc1cc(NC(=O)C(C)Sc2nnc3c(=O)n(-c4ccc(C)c(C)c4)ccn23)cc(OC)c1` (stereo not given), the Inhibition was -10.24%.
In the case of `CCOc1ccccc1NC(=O)Cn1nc2c(N3CCN(c4ccccc4C)CC3)nccn2c1=O` it was -13.69%.
Turning to `CCCCn1c(=O)c2sccc2n2c(CCC(=O)Nc3ccc(OC(F)(F)F)cc3)nnc12`, the Inhibition is given as -8.31%.
Next, `COc1ccc(N(Cc2cc(F)cc(F)c2)S(=O)(=O)c2ccc3nnc(C)n3c2)cc1`: -2.53%; `CCc1nnc2c(S(=O)(=O)N(Cc3cccc(F)c3)c3ccccc3)cccn12`: -5.76%.
Next, `CCC(C)NC(=O)Cn1nc2n(CCC(C)C)c(=O)c3sccc3n2c1=O` (stereo not given): -5.43%.
As to `CSc1cccc(NC(=O)Cn2nc3ccc(C(=O)NCc4ccccc4)cn3c2=O)c1`, the Inhibition is given as -2.4%.
Next, `CC(C)(C)S(=O)(=O)c1ccc2nn(CC(=O)Nc3ccc(Br)cc3)c(=O)n2n1`: -5.05%; `CCc1ccc(N(Cc2ccccc2C)S(=O)(=O)c2cccn3c(C)nnc23)cc1`: -5.19%; `COc1cc(OC)c(NC(=O)Cn2nc3c(N4CCOCC4)nccn3c2=O)cc1Cl`: -1.96%.
Consider `Cc1ccc(-c2cc3c4nnc(CCC(=O)N5CCN(c6ccccc6F)CC5)n4ccn3n2)cc1C`, for which the Inhibition is given as -5.39%.
In the case of `CCOc1ccc(-n2ccn3c(=O)n(CC(=O)Nc4ccc(Br)cc4)nc3c2=O)cc1` it was -1.87%.
Next, `Cc1cc(C)cc(Nc2nc(C)cc3nn(CC(=O)Nc4ccc(Cl)cc4)c(=O)n23)c1`: 0.58%; `CSc1ccc(CNC(=O)Cn2nc3c(N4CCN(c5ccccc5)CC4)nccn3c2=O)cc1`: 0.69%.
Next, `COc1cccc(CN(c2ccc(F)c(F)c2)S(=O)(=O)c2cccn3c(C)nnc23)c1`: 2.94%.
With `O=C(Cn1nc2c(Oc3ccccc3)nccn2c1=O)Nc1ccccc1Cl`, the Inhibition is recorded as -6.19%.
Next, `O=S(=O)(Nc1ccc2c(c1)OCCO2)c1ccc2nncn2c1`: -4.23%; `COc1ccc(NC(=O)Cn2nc3c(Sc4cccc(F)c4)nccn3c2=O)cc1Cl`: -7.48%; `Cc1ccc(NC(=O)CSc2nnc3c(=O)n(-c4ccc(C)c(C)c4)ccn23)c(Cl)c1`: -1.65%.
Next, `COc1ccccc1NC(=O)CSc1nnc2c(=O)n(-c3ccc(C)c(C)c3)ccn12`: -7.52%; `Cc1ccc(NC(=O)Cn2nc3c(Sc4cccc(F)c4)nccn3c2=O)cc1F`: 1.14%.
